# Test results as given in PubChem BioAssay AID2284323 (EPA ToxCast).
# Several values for one entry are separate records, joined by “and”; a condition that tells them apart may be missing. Equal entries are not always repeated. Activity calls are given as the source filed them. The calls were made as follows: active = hit-call score of the fitted dose curve at least 0.9, where 1 is the maximum; inactive = score below 0.9.
# Tested on: NCBI gene 447152
# Experiment: CCTE_GLTED_xIYD: CCTE's Xenopus Iodotyrosine Deiodinase (xIYD) Inhibition Assay, Great Lakes Toxicology and Ecology Division (GLTED) Lab
# Procedure: CCTE_GLTED_xIYD is a cell-free, single-readout assay that uses Xenopus (frog) iodotyrosine deiodinase (xIYD) enzyme from liver microsomes. Assay is based on iodide release measured by the Sandell-Kolthoff method and is run in 96-well plate format with assay plates run in triplicate (n=3) with measurements taken at 3 hours after chemical dosing. Platewise-normalization was used based on positive control (3-Nitro-L-tyrosine, MNT) and negative/solvent controls (DMSO, NaOH).CCTE_GLTED_xIYD is the assay component measured from the CCTE_GLTED_xIYD assay. It measures substrate involved in regulation of catalytic activity using spectrophotometry. The assay measures the deiodination activity of Xenopus (frog) IYD on the substrate monoiodotyrosine (MIT). After 3h incubation of substrate, enzyme, and test chemical, the components are applied to a 96-well Dowex column. Free iodide is not retained by the column and is separated from interfering assay components. The free iodide is measured by the Sandell-Kolthoff reaction in which the rate of reduction of cerium (Ce+4 to Ce+3) by arsenic (As+3 to As+5) is increased by the presence of iodide. This is observed as the loss of yellow color in the reaction and the quantified by the change in absorbance at 420 nm. The change in reaction rate is proportional to the amount of iodide present.Data from the assay component CCTE_GLTED_xIYD was analyzed at the assay endpoint CCTE_GLTED_xIYD in the positive analysis fitting direction relative to DMSO as the negative control and baseline of activity. Using a type of enzyme reporter, loss-of-signal activity can be used to understand iodotyrosine deiodinase activity. To generalize the intended target to other relatable targets, this assay endpoint is annotated to the 'dehalogenase' intended target family, where the subfamily is 'iodotyrosine deiodinase'.
# Human transthyretin (TTR) assay, developed at Great Lakes Toxicology and Ecology Division (GLTED) within the EPA's Center for Computational Toxicology and Exposure (CCTE), is designed to test the chemicals' ability to displace T4 from the TTR protein. TTR (0.125uM) is incubated in presence of test chemical for 2 hours during which disrupting chemicals displace ANSA from the TTR protein. Results read fluorescence at 380 excitation and 475 emission.
row,SMILES,AC50
1,O=C(O)C(F)(F)C(F)(F)C(F)(F)C(F)(F)C(F)(F)C(F)(F)C(F)(F)C(F)(F)F,39.2 µM (active)
2,NS(=O)(=O)C(F)(F)C(F)(F)C(F)(F)C(F)(F)C(F)(F)C(F)(F)C(F)(F)C(F)(F)F,61.2 µM (active)
3,O=C(O)C(F)(F)C(F)(F)C(F)(F)C(F)(F)C(F)(F)C(F)(F)C(F)(F)C(F)(F)C(F)(F)C(F)(F)F,35.9 µM (active)
4,O=C(O)C(F)(F)C(F)(F)C(F)(F)C(F)(F)C(F)(F)C(F)(F)C(F)(F)C(F)(F)C(F)(F)F,73.7 µM (active)
5,O=S(=O)(O)C(F)(F)C(F)(F)C(F)(F)C(F)(F)C(F)(F)C(F)(F)C(F)(F)C(F)(F)F,36.4 µM (active) and 27.5 µM (active)
